The source of these data is the antibiotic and cytotoxicity screens of Wong et al. (2023).

The structures appear in SMILES notation. The whole screen tested about 39,000 compounds, of which about 3,300 (8.5%) were called active. The sample as a whole holds a higher share of actives than the screen did.

This experiment has as its system HepG2. Briefly: cytotoxicity call (relative viability < 0.9). As to conditions: 10 µM.
Take `COc1ccc(NC(=O)Nc2ccc3c(c2)C(=O)N([C@@H](C)CO)C[C@H](C)[C@H](CN(C)Cc2ccc(C(F)(F)F)cc2)O3)cc1`: the cytotoxicity call was “inactive”.

Take `C[C@@H]1CCCCO[C@@H](CN(C)C(=O)C2CCCCC2)[C@@H](C)CN([C@H](C)CO)C(=O)c2cc(NS(=O)(=O)c3cccs3)ccc2O1`: the cytotoxicity call is “active”.

`C[C@H]1CCCCO[C@H](CN(C)S(=O)(=O)c2ccccc2)[C@@H](C)CN([C@@H](C)CO)C(=O)c2cc(NC(=O)C3CCCCC3)ccc2O1`: the cytotoxicity call was “inactive”.

As to `COC(=O)/C=C/C(=O)O`, the cytotoxicity call was “inactive”.

Turning to `C[C@H](CO)N1C[C@H](C)[C@H](CN(C)C(=O)Nc2cccc3ccccc23)Oc2ccc(NC(=O)NC3CCCCC3)cc2CC1=O`, the cytotoxicity call was “inactive”.

With `C[C@@H]1CN([C@@H](C)CO)C(=O)c2c(c3ccccc3n2C)-c2ccccc2CO[C@H]1CN(C)S(=O)(=O)c1ccc(Cl)cc1`, the cytotoxicity call is “active”.

`C[C@@H]1CN([C@@H](C)CO)C(=O)Cc2cc(NC(=O)Cc3cn(C)c4ccccc34)ccc2O[C@H]1CN(C)Cc1ccc(-c2ccccc2)cc1`: the cytotoxicity call is “inactive”.

As for `CCCn1nc(C)c(CN)c1C`, the cytotoxicity call was “inactive”.

On to `C[C@@H]1CN([C@@H](C)CO)C(=O)c2cc(NC(=O)Nc3ccccc3)ccc2O[C@H]1CN(C)Cc1ccc(C(F)(F)F)cc1`, for which the cytotoxicity call was “inactive”.

In the case of `O=C1CN(S(=O)(=O)Cc2ccccc2)C[C@@H]2[C@@H](c3ccc(C#Cc4ccc(F)cc4)cc3)[C@@H](CO)N12`, the cytotoxicity call is “active”.

On to `COc1ccc2c3c([nH]c2c1)[C@H](CO)N(C[C@]13CCN(CC1)C(=O)c1cccnc1)C(=O)c1cccnc1`, for which the cytotoxicity call is “inactive”.

As for `N[C@H](C(=O)O)[C@H](O)c1ccc(O)c(O)c1`, the cytotoxicity call is “inactive”.

Turning to `C[C@H](O)C#Cc1ccc2c(c1)O[C@@H](CN(C)C(=O)C1CCCCC1)[C@H](C)CN([C@H](C)CO)S2(=O)=O`, the cytotoxicity call is “inactive”.

For `O=C(NCC(F)(F)F)[C@H]1[C@H](CO)[C@H]2Cn3c(cccc3=O)[C@H]2N1C(=O)C1CCC1`, the cytotoxicity call was “inactive”.

`C[C@H]1CCCCO[C@H](CN(C)Cc2ccc(C(F)(F)F)cc2)[C@@H](C)CN([C@@H](C)CO)C(=O)c2cc(NS(=O)(=O)c3cccs3)ccc2O1`: the cytotoxicity call is “inactive”.

As for `COc1cccc(NC(=O)N[C@H]2C=C[C@@H](CC(=O)N3CCN(C)CC3)O[C@H]2CO)c1`, the cytotoxicity call was “inactive”.

As to `CC(C)NC(=O)N(C)C[C@@H]1Oc2c(NC(=O)Nc3ccc4c(c3)OCO4)cccc2C(=O)N([C@H](C)CO)C[C@@H]1C`, the cytotoxicity call is “inactive”.

Take `C[C@@H]1CN([C@@H](C)CO)C(=O)c2cc(NC(=O)Cn3cnnn3)ccc2O[C@@H]1CN(C)S(C)(=O)=O`: the cytotoxicity call was “inactive”.

With `Cc1cc2nc3ccc(N(C)C)cc3[s+]c2cc1N.[Cl-]`, the cytotoxicity call is “active”.

Turning to `Cc1noc(C)c1S(=O)(=O)Nc1cccc2c1O[C@H](CN(C)C(=O)Nc1ccc3c(c1)OCO3)[C@H](C)CN([C@H](C)CO)C2=O`, the cytotoxicity call was “inactive”.

As to `C=CC[C@H](CC(=O)N[C@@H](CO)Cc1ccccc1)C(=O)N[C@@H](COC(=O)[C@@H](CC=C)Cc1ccc(F)cc1)Cc1c[nH]c2ccccc12`, the cytotoxicity call was “inactive”.

`Nc1nnc(-c2ccc([N+](=O)[O-])o2)o1`: the cytotoxicity call was “inactive”.

On to `CC(=O)[C@@]12C=CCC[C@@H]1C[C@@H](C(=O)Nc1c(C)cccc1Cl)N2C(=O)c1nc(C)oc1C(F)(F)F`, for which the cytotoxicity call was “inactive”.

As for `C[C@@H]1CN([C@@H](C)CO)C(=O)c2cccc(NC(=O)c3ccc(-c4nccs4)cc3)c2O[C@H]1CN(C)C(=O)Nc1ccc(F)cc1`, the cytotoxicity call was “inactive”.

Take `COc1ccc(S(=O)(=O)Nc2ccc3c(c2)C(=O)N([C@H](C)CO)C[C@H](C)[C@H](CN(C)Cc2ccccc2)OCCCC[C@@H](C)O3)cc1`: the cytotoxicity call is “inactive”.

Turning to `C[C@H]1CN([C@@H](C)CO)C(=O)c2cc(C#Cc3ccc(F)cc3)cnc2O[C@H]1CN(C)CC1CCOCC1`, the cytotoxicity call is “inactive”.

With `O=C(C[C@@H]1C[C@H]2c3cc(NC(=O)Nc4ccc(C(F)(F)F)cc4)ccc3O[C@H]2[C@@H](CO)O1)NC1CCCCC1`, the cytotoxicity call is “inactive”.

For `CCN(CC)CCCC(C)Nc1ccnc2cc(Cl)ccc12.O=P(O)(O)O.O=P(O)(O)O` (stereo not given), the cytotoxicity call is “active”.

`C[C@@H]1CCCCO[C@@H](CN(C)Cc2ccc(Cl)c(Cl)c2)[C@H](C)CN([C@H](C)CO)C(=O)c2cc(NC(=O)CCC(F)(F)F)ccc2O1`: the cytotoxicity call was “inactive”.

For `Cc1noc(C)c1S(=O)(=O)N(C)C[C@H]1Oc2ccc(NS(C)(=O)=O)cc2CC(=O)N([C@@H](C)CO)C[C@@H]1C`, the cytotoxicity call is “inactive”.

Take `O=C(OCC(O)CO)c1ccccc1Nc1ccnc2cc(Cl)ccc12` (stereo not given): the cytotoxicity call is “inactive”.

As to `C[C@H]1CCCCO[C@@H](CN(C)Cc2ccc3c(c2)OCO3)[C@@H](C)CN([C@@H](C)CO)C(=O)c2cc(NC(=O)Nc3cccc4ccccc34)ccc2O1`, the cytotoxicity call is “inactive”.

With `C[C@H]1CN([C@@H](C)CO)C(=O)c2cccc(NC(=O)c3nc4ccccc4s3)c2O[C@H]1CN(C)Cc1ccc(C(=O)Nc2ccccc2N)cc1`, the cytotoxicity call is “inactive”.

As for `COc1ccccc1-c1ccc2n(c1=O)C[C@H]1[C@H](CO)[C@@H](C(=O)NCC3CC3)N(S(C)(=O)=O)[C@@H]21`, the cytotoxicity call was “inactive”.

In the case of `COc1cccc(NC(=O)N(C)C[C@H]2Oc3ncc(C#Cc4ccncc4)cc3C(=O)N([C@H](C)CO)C[C@@H]2C)c1`, the cytotoxicity call is “inactive”.

In the case of `COc1ccc2c3c(n(c2c1)C)[C@@H](CO)N(C[C@]13CCN(CC1)Cc1cccc(c1)F)C(=O)Nc1ccc(cc1)F`, the cytotoxicity call was “inactive”.

On to `C[C@H](CO)N1C[C@H](C)[C@@H](CN(C)C(=O)Nc2cc(F)ccc2F)Oc2cc(/C=C/c3ccccc3)ccc2S1(=O)=O`, for which the cytotoxicity call was “inactive”.

Consider `C[C@H]1CCCCO[C@@H](CN(C)Cc2ccc(C(F)(F)F)cc2)[C@@H](C)CN([C@@H](C)CO)C(=O)c2cc(NC(=O)C3CCCCC3)ccc2O1`, for which the cytotoxicity call is “inactive”.

In the case of `O=C(C[C@H]1C[C@H]2c3cc(NC(=O)C4CCOCC4)ccc3O[C@H]2[C@@H](CO)O1)NCCN1CCCCC1`, the cytotoxicity call is “inactive”.

Regarding `COCC(=O)N1C[C@@H](C)[C@@H](OC)CN(C)C(=O)c2ccc(NC(=O)c3cc(C)on3)cc2OC[C@@H]1C`, the cytotoxicity call is “inactive”.
